An excerpt weighted towards active compounds, which were near 2% of everything screened.
KKLEB tox: cytotoxicity in KKLEB CF airway cells, primary screen, cytotoxicity control for CF NF-kB inhibitor project, cell-based, uHTS, fluorescence assay plates; activity change (cytotoxicity), % at 5 µM; KKLEB CF airway cells viability, ATPlite luminescence, overnight; active compounds read low; cells stimulated with P. aeruginosa culture filtrate; 0.36% of 360,000 active; AID 602141, 2011;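 active = corrected activity change at or below -50% at 5 µM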
Shn3 3UTR inh: reduction of Shn3 3'UTR firefly luciferase signal, primary screen, Schnurri-3 inhibitor project, cell-based, Clone20 osteoblasts, set 2 | inhibition, % at 12.5 µM | Clone20 osteoblast Shn3 3'UTR firefly luciferase, 24 h | AID 588674, 2011 | 0.52% of 360,000 active;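 active = mean inhibition of at least 75% with every replicate also reaching 75%; inconclusive = mean inhibition at least 75% but some replicate below; inactive = mean inhibition below 75%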;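 also: 0% = median of neutral control wells and 100% = pilot-screen positive control compound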
PAX8 inh HTS: inhibitors of PAX8-driven TPO luciferase reporter, primary screen, RMG-I cells, single concentration. SteadyGlo, 24 h. inhibition, % at 12.6 µM. 1.2% of 360,000 active. AID 652154, 2013;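 active = mean replicate inhibition at least 60% with every replicate also reaching 60%; inconclusive = only one of the two criteria is met; inactive = mean below 60% and not all replicates reaching 60%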;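 also: luciferase light reporting Pax8 driven TPO promoter activity; plate controls were median of neutral control wells for no effect and mitoxantrone controls for full effect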
LGR2 antag: inhibitors of bursicon-induced LGR2 CRE-luciferase signal, primary screen, cell-based, HEK293, CRE-luciferase reporter, bursicon stimulation | Drosophila bursicon receptor LGR2 (rickets) | inhibition, % at 9.99 µM | 0.35% of 380,000 active | bursicon-stimulated, 4 h;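 active = drop in luminescence signal, shown as inhibition above about 50% in the replicate tests, limit read from the data, passing the limit was not always enough; inconclusive = probably only some replicates passing the limit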;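 also: agonist challenge used bursicon conditioned medium at about half maximal strength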
EWS-Fli block: EWS/Fli-driven NR0B1 reporter inhibitors, primary screen, A673 cells, NR0B1 luciferase, luminescence, MLPCN library | viability-normalised | inhibition, % at 12.6 µM | 0.67% of 350,000 active | AID 651661, 2012;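 active = mean inhibition of at least 50% after viability correction, with every replicate also passing that limit; inconclusive = mean reaches 50% but only one of two replicates passes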;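 also: firefly luciferase signal divided by Alamar Blue viability fluorescence both relative to DMSO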
CF NFkB inh: inhibitors of PAF-induced NF-kB signaling, primary screen, cell-based, GFP fluorescence, uHTS; 0.86% of 360,000 active; AID 588850, 2011; KKLEB NF-kB-GFP reporter, GFP fluorescence overnight; inhibition, % at 5 µM;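 active = at least 50% inhibition at 5 µM, scaled per plate between neutral and stimulator controls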;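 also: PAF is a Pseudomonas aeruginosa culture filtrate used as stimulus; plate controls were PAF-stimulated DMSO wells for no effect and unstimulated DMSO wells for full effect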
An asterisk follows results filed as active; u = inconclusive; x = not tested or not shown.

SMILES | KKLEB tox | Shn3 3UTR inh | PAX8 inh HTS | LGR2 antag | EWS-Fli block | CF NFkB inh
Cc1ccc(S(=O)(=O)CC(=O)N(CCCN2CCOCC2)c2nc3c(F)cccc3s2)cc1 | -10 | -50 | x | 1 | -33 | -15
CCOC(=O)C(=Cc1ccc(-n2ccnc2)cc1)C(=O)OCC | -9 | 75 | 32 | 50 | 10 | 71*
O=C(O)c1cccc(NC2=C(n3nnc4ccccc43)C(=O)c3ccccc3C2=O)c1 | -10 | -9 | -9 | -2 | -38 | 6
CNC[C@H](CC1CCCCC1)NC[C@H](Cc1ccccc1)NCCC12CC3CC(CC(C3)C1)C2 | -85* | 98* | 77* | 101* | 26 | 65*
Cc1c(NC(=O)Nc2ccc(Cl)cc2)c(=O)n(-c2ccccc2)n1C | -7 | -17 | x | x | x | -5
CCCCC(=O)O[C@]1(C(=O)CO)CC[C@H]2[C@@H]3CCC4=CC(=O)CC[C@]4(C)[C@H]3[C@@H](O)C[C@@]21C | 30 | 19 | -9 | 8 | -3 | 57*
CCn1nc([N+](=O)[O-])c(C(C#N)c2nc3cc(C(F)(F)F)ccc3s2)c(Cl)c1=O (centres undefined) | -35 | 9 | x | 6 | x | 61*
COc1ccc(S(=O)(=O)N(C)C[C@@H]2Oc3c(NS(=O)(=O)c4ccc(C)cc4)cccc3C(=O)N([C@H](C)CO)C[C@@H]2C)cc1 | x | x | x | 3 | 2 | x
CC(C)(C)c1ccc(C(=O)NC(=S)NNC(=O)c2cccs2)cc1 | -40 | -9 | -95 | -34 | x | 58*
C[C@@H]1CCCCO[C@@H](CN(C)Cc2ccc3c(c2)OCO3)[C@@H](C)CN([C@@H](C)CO)C(=O)c2cc(NC(=O)Nc3ccc(C(F)(F)F)cc3)ccc2O1 | x | x | 77* | 27 | 4 | x
CC(C)(C)c1cc[n+](C2=C([O-])c3ccccc3C(=O)/C2=N\S(=O)(=O)c2cccs2)cc1 | -28 | 30 | 51 | 26 | 18 | 75*
Cc1ccc(-c2nnc(SCC(=O)Nc3ccccc3F)o2)cc1 | -22 | 75 | 59 | 57* | 85* | -11
COc1ccccc1CCC(=O)OCC(=O)Nc1ccc(C(N)=O)cc1 | -84* | -7 | -24 | 7 | 0 | 67*
COc1ccc(/C=N/Nc2nc3ccccc3o2)cc1O | 4 | -1 | -55 | x | x | 5
Nc1nc(N)nc(-c2ccccc2O)n1 | 5 | -17 | x | x | x | 16
CCc1ccc2c(c1)C(=O)C(=O)N2CCS(=O)(=O)c1ccccc1 | -7 | -6 | -15 | -11 | x | 29
COc1ccc(N=Nc2ccc(O)c3ncccc23)cc1 | 2 | 91* | 49 | -13 | 15 | 3
CN(Cc1ccccc1)C1=CC(=[N+]2CCCC2)CC(C)(C)C1 | 0 | 88* | 58 | 13 | 24 | -6
CC(=O)NC[C@@H]1[C@@H](c2ccc(-c3ccccc3)cc2)[C@@H](CO)N1C(=O)C1CCC1 | x | x | 11 | -25 | -8 | x
O=C(c1ccccc1F)N1C[C@H]2[C@@H](c3ccccc31)[C@H](CO)N2C(=O)c1ccc(F)cc1 | x | x | -7 | -9 | 6 | x
C[C@H]1CCCCO[C@@H](CN(C)Cc2ccccc2)[C@@H](C)CN([C@@H](C)CO)C(=O)c2cc(NS(=O)(=O)c3ccc(Cl)cc3)ccc2O1 | x | x | 75* | 6 | 5 | x
CCC(C)[C@H]1CNCCN1CCc1cc(C(F)(F)F)cc(C(F)(F)F)c1 (some centres undefined) | -1 | -19 | 10 | 39 | 14 | -7
CCc1cccc(N=c2c([N+](=O)[O-])nn(-c3ccc4c(c3)OCCO4)n2O)c1 | -14 | 0 | 101* | -52 | -11 | 14
CCCCC(=O)N(C)c1c(C)nc2ccc(C(=O)N3CCN(C(C)=O)CC3)cn12 | -3 | 6 | -17 | -4 | 11 | 13

High-throughput results deposited in PubChem BioAssay by several laboratories.
